PubChem BioAssay (EPA / NIEHS)
Active and inactive are the calls of the source. The calls were made as follows: active = hit-call score of the fitted dose curve at least 0.9, where 1 is the maximum; inactive = score below 0.9.

assay: APR_HepG2_MitoMembPot_1hr: Apredica 1-hour HepG2 Assay for Mitochondrial Membrane Potential (AID 2282675); conditions: imaging, actives raise or lower the signal
Method: APR_HepG2_1hr is a cell-based, multiplexed-readout assay that uses HepG2, a human liver cell line, with measurements taken at 1 hour after chemical dosing in a 384-well plate.APR_HepG2_MitoMembPot_1hr is one of 10 assay component(s) measured or calculated from the APR_HepG2_1hr assay. It is designed to make measurements of dye binding, a form of membrane potential reporter, as detected with fluorescence intensity signals by HCS Fluorescent Imaging technology.Data from the assay component APR_HepG2_MitoMembPot_1hr was analyzed into 1 assay endpoint. This assay endpoint, APR_HepG2_MitoMembPot_1hr, was analyzed with bidirectional fitting relative to DMSO as the negative control and baseline of activity. Using a type of membrane potential reporter, gain or loss-of-signal activity can be used to understand changes in the signaling. Furthermore, this assay endpoint can be referred to as a primary readout, because this assay has produced multiple assay endpoints where this one serves a signaling function. To generalize the intended target to other relatable targets, this assay endpoint is annotated to the cell morphology intended target family, where the subfamily is organelle conformation.
Cells were treated with dimethyl sulfoxide (DMSO) as a solvent control at a final concentration of 0.5% v/v or with compounds in DMSO with a resulting final DMSO concentration of 0.5% v/v. Compound treatment was done at concentrations of 0.39, 0.78, 1.56, 3.12, 6.24, 12.5, 25, 50, 100, and 200 uM in duplicate on each plate. Cells were treated with compounds for 1, 24, or 72 hr. Carbonyl […] m-chloro-phenylhydrazone (CCCP) and taxol were used as positive controls for mitochondrial function and cytoskeletal stability, respectively; DMSO served as the negative control for this experiment. Cells were fixed by the direct addition of 50 uL formaldehyde in Hank's Balanced Salt Solution (HBSS) to a final concentration of 3.7%. After incubation in the fixation medium for 30 min at room temperature (293-298 K), cells were rinsed twice with HBSS and treated with cell permeabilization buffer (16 uL of 0.5% Triton X-100) for 10 min at room temperature (293-298 K) before labeling. For mitochondrial membrane potential and mitochondrial measurements, pre-fixed cells were incubated with 50 uL of MitoTracker Red CMXRos (Invitrogen) at a concentration of 250 nM for 30 min before fixation. In the remaining cases, post-fixed cells were labeled by incubation with a multiplexed mixture of primary antibodies in HBSS for 60 min at room temperature (293-298 K) to detect immunoreactivity of c-Jun (1:500), phospho-histone H3 (1:100), phospho-histone H2A.x (1:200), p53 (1:400), alpha-tubulin (1:200) and Hoechst 33342 (2 ug/mL). Cells were labeled for multiplexed imaging on two separate plates: a) Hoechst 33342, MitoTracker Red, phospho-histone H3, and alpha-tubulin, and b) Hoechst 33342, phospho-histone H2A.x, and c-Jun. A final rinse with HBSS (50 uL) was performed before analysis. The primary and secondary antibodies for the proteins were phospho-histone H3 (rabbit anti-phospho-histone H3 and FITC-donkey anti-rabbit IgG), phospho-histone H2A.x (mouse anti-phospho-histone H2A.x and FITC-donkey anti-mouse IgG), c-Jun (rabbit anti-phospho-c-Jun and Cy3-donkey anti-rabbit IgG), p53 (sheep anti-p53 and Cy5-donkey anti-sheep IgG), alpha-tubulin (mouse anti-alpha-tubulin and Cy5-donkey anti-mouse IgG). These antibodies are available as the CellCiphr HepG2 assay kit (Millipore).Digital images of each well were captured using a Cellomics ArrayScan VTI (Thermo Scientific Cellomics) (0.8 NA objective, 0.63x optical coupler, and XF-93 filter set) at 20x magnification. The images were acquired using the autofocus feature of the ArrayScan instrument, which entails the following steps. First, the camera focuses on channel 1 (Hoechst 33342), where nuclei are identified. Second, a Z offset of 1 um is used for capturing mitochondria (MitoTracker Red). […]

Row | Structure (SMILES) | outcome | AC50
1 | CCC(CC)Nc1c([N+](=O)[O-])cc(C)c(C)c1[N+](=O)[O-] | inactive | –
2 | CCc1cccc(C)c1N(C(=O)CCl)C(C)COC (stereo not given) | inactive | –
3 | CSC1=N[C@@](C)(c2ccccc2)C(=O)N1Nc1ccccc1 | inactive | –
4 | CCc1cnc(C2=NC(C)(C(C)C)C(=O)N2)c(C(=O)O)c1 (stereo not given) | inactive | –
5 | COc1ccc(C(=CC(=O)N2CCOCC2)c2ccc(Cl)cc2)cc1OC | inactive | –
6 | CCCOc1nn(C(=O)NS(=O)(=O)c2ccccc2C(=O)OC)c(=O)n1C | inactive | –
7 | CCCCSP(=O)(SCCCC)SCCCC | inactive | –
8 | CN(C)[C@@H]1C(=O)C(C(N)=O)=C(O)[C@@]2(O)C(=O)C3=C(O)c4c(O)cccc4[C@@](C)(O)[C@H]3[C@H](O)[C@@H]12 | inactive | –
9 | CNC(=O)Oc1cccc2c1OC(C)(C)O2 | inactive | –
10 | CC1(C(=O)Nc2ccc(O)c(Cl)c2Cl)CCCCC1 | inactive | –
11 | C=C(C)[C@H]1Cc2c(ccc3c2O[C@@H]2COc4cc(OC)c(OC)cc4[C@@H]2C3=O)O1 | inactive | –
12 | CC(C)=CC1C(C(=O)OCN2C(=O)C3=C(CCCC3)C2=O)C1(C)C (stereo not given) | inactive | –
13 | CN(C)C(=O)Nc1cccc(C(F)(F)F)c1 | inactive | –
14 | CCCCOC(=O)c1ccccc1C(=O)O | inactive | –
15 | CC(C)N(C(=O)SCC(Cl)=C(Cl)Cl)C(C)C | inactive | –
16 | CCOC(=O)COc1cc(-c2nn(C)c(OC(F)F)c2Cl)c(F)cc1Cl | inactive | –
17 | CNC(=O)ON=C(SC)C(=O)N(C)C | inactive | –
18 | CN(C)NC(=O)CCC(=O)O | inactive | –
19 | CCOP(=S)(OCC)Oc1cc(C)nc(C(C)C)n1 | inactive | –
20 | CCOP(=S)(OCC)Oc1ccc([N+](=O)[O-])cc1 | inactive | –

Row | Structure (SMILES) | outcome | AC50
21 | CCc1cccc(CC)c1N(COC)C(=O)CCl | inactive | –
22 | O=[N+]([O-])c1cc(C(F)(F)F)c(Cl)c([N+](=O)[O-])c1Nc1ncc(C(F)(F)F)cc1Cl | – | 15 µM (active)
23 | FC(F)C(F)(F)OCC(Cn1cncn1)c1ccc(Cl)cc1Cl (stereo not given) | inactive | –
24 | CC(COc1ccc(Oc2ccccc2)cc1)Oc1ccccn1 (stereo not given) | – | 66.9 µM (active)
25 | CC(C)[C@H](C(=O)O[C@H](C#N)c1cccc(Oc2ccccc2)c1)c1ccc(Cl)cc1 | inactive | –
26 | CCOP(=O)(OCC)Oc1cc(C)nc(C(C)C)n1 | inactive | –
27 | CC(C1CC1)C(O)(Cn1cncn1)c1ccc(Cl)cc1 (stereo not given) | inactive | –
28 | CC(=NC#N)N(C)Cc1ccc(Cl)nc1 | inactive | –
29 | CSc1nnc(C(C)(C)C)c(=O)n1N | inactive | –
30 | CCC(=NOC/C=C/Cl)C1=C(O)CC(C2CCOCC2)CC1=O (stereo not given) | inactive | –
31 | CNC(=O)ON=C(C)SC | inactive | –
32 | CN1COCN(Cc2cnc(Cl)s2)C1=N[N+](=O)[O-] | inactive | –
33 | Nc1nc(N)nc(NC2CC2)n1 | inactive | –
34 | COP(=O)(NC(C)=O)SC (stereo not given) | inactive | –
35 | O=C(O)c1cc(Oc2ccc(C(F)(F)F)cc2Cl)ccc1[N+](=O)[O-] | inactive | –
36 | CCCCN(CC)c1c([N+](=O)[O-])cc(C(F)(F)F)cc1[N+](=O)[O-] | inactive | –
37 | CCCCOC(=O)[C@@H](C)Oc1ccc(Oc2ccc(C#N)cc2F)cc1 | inactive | –
38 | CCCSP(=O)(OCC)SCCC | inactive | –
39 | CCOP(=O)(NC(C)C)Oc1ccc(SC)c(C)c1 (stereo not given) | inactive | –
40 | CNc1cnn(-c2cccc(C(F)(F)F)c2)c(=O)c1Cl | inactive | –
